In PubChem BioAssay AID1117361 (Southern Research Institute, 2015):
In all, about 3,600 compounds went through this assay and about 900 (25%) were called active. The rule behind the calls is not given here. Not all results are given here. Measured potencies and affinities stand elsewhere.

Each molecule was assayed against Protein Tat (Human immunodeficiency virus type 1 group M subtype B (isolate HXB2)) (UniProt P04608) (assay: HIV-1 Tat–TAR interaction blockers – biochemical, fluorescence polarization, FAM-labeled TAR RNA, counter-screen for Vif-APOBEC3G degradation inhibitor project, dose response (AID 1117361)). Conditions: Tat-TAR RNA binding; series mostly up to 100 µM; inhibition: at the top concentration.

Row | SMILES | inhibition | outcome
1 | CCCCn1c(CCNC(=O)CC)nc2ccccc21 | 2.7% (inactive) | 
2 | CC(OC(=O)c1cccnc1)C(=O)NCc1ccc2c(c1)OCO2 (stereo not given) |  | inactive
3 | CCC(C)(C)NC(=O)C(c1ccc(F)cc1)N(Cc1ccco1)C(=O)c1cnccn1 (stereo not given) |  | inactive
4 | O=C(COC(=O)c1ccccc1Br)Nc1nnc(-c2ccccc2)o1 |  | inactive
5 | Cc1cc(C)cc(NC2=CC(=O)CC(c3ccco3)C2)c1 (stereo not given) | 2.47% (inactive) | 
6 | O=C(O)CCCC(=O)NCCc1cccc(Cl)c1 | 3.41% (inactive) | 
7 | COc1ccc(CSc2nnnn2C)cc1F |  | inactive
8 | COc1ccc(OC)c(C(=O)CSc2nnnn2C)c1 |  | inactive
9 | CCOC(=O)C1(CCOC)CCN(Cc2cnc(-c3cccc(C)c3)nc2)CC1 |  | inactive
10 | CCOC(=O)c1c(C)[nH]c(C(=O)COC(=O)CSCC(=O)N(CC)CC)c1C | 5.41% (inactive) | 
11 | Cc1ccc(-c2csc(NC(=O)c3ccc(-c4ccccc4)cc3)n2)o1 | 5.41% (inactive) | 
12 | Cc1ccc(NCc2nnc(SCc3ccc(C#N)cc3)n2Cc2ccco2)c(C)c1 | 11.5% (inactive) | 
13 | c1ccc(Nc2ccccn2)cc1 | 0.68% (inactive) | 
14 | CN(Cc1nc(-c2cccnc2)no1)S(=O)(=O)c1ccccc1 | 1.35% (inactive) | 
15 | Cc1cccc2c1c1ccc3c(c1n2C)C(=O)C=CC3=O | 11% (inactive) | 
16 | CCOC(=O)c1csc(N)c1-c1ccc([N+](=O)[O-])cc1 |  | inactive
17 | CCOc1ccc(NC(=O)C2CCCN(S(=O)(=O)c3c(C)nn(C)c3C)C2)cc1 (stereo not given) | 1.65% (inactive) | 
18 | COc1ccccc1N1CCN(C(=O)c2oc3cc(C)c(C)cc3c2C)CC1 |  | inactive
19 | CC(C)c1ccc(-c2nc(N3CCCCCC3)nc3n[nH]c(N)c23)cc1 |  | inactive
20 | Cc1ccc(S(=O)(=O)N(CC(=O)NCCC2=CCCCC2)Cc2ccccc2F)cc1 |  | inactive
21 | O=[N+]([O-])c1ccc2c(c1)S(=O)c1ccccc1-2 (stereo not given) |  | inactive
22 | COC(=O)CSc1nc2cc(C)cc(C)c2cc1C#N | 4.09% (inactive) | 
23 | COc1cccc(C(=O)Nc2nc3c(s2)CN(C)CC3)c1 | 10.1% (inactive) | 
24 | NC(=S)N=Nc1c(O)n(C2OC(=O)c3ccccc32)c2ccccc12 (stereo not given) | 3.41% (inactive) | 
25 | CCOc1ccccc1C(=O)NCC(=O)OCC(=O)NCCc1ccc(S(N)(=O)=O)cc1 | 10.1% (inactive) | 
26 | COC(=O)c1c(C)[nH]c(C=O)c1-c1ccccc1 |  | inactive
27 | COC(=O)C(O)(CC(=O)c1ccc(OC)cc1)C(F)(F)F (stereo not given) | 2.03% (inactive) | 
28 | CCCC(NCC(=O)Nc1ccccc1C(=O)NC1CC1)c1ccccc1 (stereo not given) |  | inactive

Row | SMILES | inhibition | outcome
29 | COc1ccc(NC(=O)C2CCCN2S(=O)(=O)c2cccc3cccnc23)c(OC)c1 (stereo not given) | 0.68% (inactive) | 
30 | O=C(C1CCC(CNS(=O)(=O)c2cccc3cccnc23)CC1)N1CCCC1 (stereo not given) |  | inactive
31 | O=C(Nc1ccc(-c2noc(-c3cccs3)n2)cc1)c1cccnc1 | 2.05% (inactive) | 
32 | COc1ccc(-c2nc(C(N)=O)c3[nH]c(=O)n(-c4cccc(Cl)c4)c3n2)cc1OC | 2.7% (inactive) | 
33 | O=c1cc(-c2ccc(O)cc2)oc2cc(O)c(C3OC(CO)C(O)C(O)C3O)c(O)c12 (stereo not given) | 21.4% (inactive) | 
34 | CSCCC(NC(=O)C1CCC(C)CC1)C(=O)NCc1ccco1 (stereo not given) | 6.82% (inactive) | 
35 | Cc1ccc(-n2c(SCC(N)=O)nc3c([nH]c4ccccc43)c2=O)cc1 | 1.35% (inactive) | 
36 | CN1C(=O)c2ccccc2C(C(=O)O)C1c1cccc(F)c1 (stereo not given) | 1.36% (inactive) | 
37 | Cc1cc(O)c(C(C)C)cc1N=Cc1ccc([N+](=O)[O-])cc1 |  | inactive
38 | Cc1ccc(-n2ncc3c(=O)[nH]cnc32)c(C)c1 |  | inactive
39 | O=C(NC1CCCCC1)C(c1ccc(Cl)cc1)N(C(=O)c1ccccn1)c1cccnc1 (stereo not given) |  | inactive
40 | COc1ccccc1NC(=O)c1cc2ccc(O)cc2o/c1=N\O |  | inactive
41 | CCOC(=O)CSc1nnc(CNC(=O)c2cc(OC)c(OC)c(OC)c2)n1C |  | inactive
42 | COC(=O)CSc1nnc(CNC(=O)Cc2ccccc2)n1-c1ccccc1OC | 1.36% (inactive) | 
43 | CCOc1ccc(OCCOc2cccc(C(F)(F)F)c2)cc1 | 4.05% (inactive) | 
44 | Cn1c(CN2CCOCC2)nc2cc(NC(=O)c3ccc(F)cc3)ccc21 | 4.77% (inactive) | 
45 | C/C(=C1\SC(N2CCOCC2)=NC1=O)c1ccccc1 |  | inactive
46 | COc1cccc(/C=C2\SC(N)=NC2=O)c1OS(=O)(=O)c1ccccc1 |  | inactive
47 | O=C1N=C(N2CCOCC2)SC1=Cc1ccco1 | 6.35% (inactive) | 
48 | COc1cccc(-c2nc3n(n2)C(c2cccs2)C(C(=O)Nc2cccnc2)=C(C)N3)c1 (stereo not given) |  | inactive
49 | O=C(CCc1ccccc1)NNC(=S)NCCc1ccccc1 |  | inactive
50 | Cc1cc(C(C)(C)C)ccc1OCCN(C)C | 0.68% (inactive) | 
51 | COCCn1c(Sc2ccc(C)cc2)nc2c1c(=O)[nH]c(=O)n2C |  | inactive
52 | Nc1nc(Cl)cc(N2CCC(c3cc(-c4ccc(Cl)cc4Cl)n[nH]3)CC2)n1 |  | inactive
53 | CCOC(=O)N1CCN(S(=O)(=O)c2ccc3c(c2)C(C)C(=O)N3)CC1 (stereo not given) | 8.25% (inactive) | 
54 | O=C(Nc1ccc2oc(=O)ccc2c1)c1ccc(-c2ccc(Cl)cc2)o1 | 16.4% (inactive) | 
55 | COc1cccc(/C=N/n2c(N)c(S(=O)(=O)c3cccs3)c3nc4ccccc4nc32)c1 | 8.11% (inactive) | 
